Source: PubChem BioAssay (Tox21)
Inconclusive results are not listed. Unmarked numbers belong to inactive results. Activity calls are given as the source filed them. Calls come from the whole dose curve.

molecular target: Vitamin D3 receptor (Homo sapiens) (UniProt P11473); experiment: qHTS assay to identify small molecule agonists of the vitamin D receptor (VDR) signaling pathway (AID 743222); conditions: HEK293T VDR-UAS-bla, beta-lactamase FRET ratio, 16 h; series mostly up to 63.5 µM; activation: at the top concentration
Excerpt: National Center for Advancing Translational Sciences [NCATS]
NIH Chemical Genomics Center [NCGC]
U.S. Environmental Protection Agency [EPA]
National Institutes of Environmental Health Sciences [NIEHS]
National Toxicology Program [NTP]
U.S. Food and Drug Administration [FDA]
The vitamin D receptor (VDR), a member of nuclear hormone receptor superfamily, plays a critical role in calcium homeostasis and bone metabolism. It is also involved in cell differentiation and growth, and thrombogenicity.
Tox21 Assay Protocol Summary:
VDR-bla cells were dispensed at 2,000 cells/6 uL/well into black wall/clear-bottom 1536-well plates using a Multidrop Combi (Thermo Fisher Scientific, Waltham, MA) dispenser. After the assay plates were incubated at a 37C and 5% CO2 for 4 h, 23 nL of compounds dissolved in DMSO, positive controls or DMSO only was transferred to the assay plate by a Pintool station (Kalypsys, San Diego, CA). The plates were incubated at 37C and 5% CO2 for 16 h. After 1 uL of LiveBLAzerTM B/G FRET substrate was added using a Bioraptr Flying Reagent Dispenser (FRD) workstation (Beckman Coulter, Indianapolis, IN, USA), the plates were incubated at room temperature for 2 h, and fluorescence intensity was measured by an Envision plate reader (PerkinElmer, Shelton, CT).
% is set by controls: 0 for no effect and ±100 for the full control effect.

Chain of Vitamin D3 receptor (Homo sapiens) (P11473 whole entry, looked up): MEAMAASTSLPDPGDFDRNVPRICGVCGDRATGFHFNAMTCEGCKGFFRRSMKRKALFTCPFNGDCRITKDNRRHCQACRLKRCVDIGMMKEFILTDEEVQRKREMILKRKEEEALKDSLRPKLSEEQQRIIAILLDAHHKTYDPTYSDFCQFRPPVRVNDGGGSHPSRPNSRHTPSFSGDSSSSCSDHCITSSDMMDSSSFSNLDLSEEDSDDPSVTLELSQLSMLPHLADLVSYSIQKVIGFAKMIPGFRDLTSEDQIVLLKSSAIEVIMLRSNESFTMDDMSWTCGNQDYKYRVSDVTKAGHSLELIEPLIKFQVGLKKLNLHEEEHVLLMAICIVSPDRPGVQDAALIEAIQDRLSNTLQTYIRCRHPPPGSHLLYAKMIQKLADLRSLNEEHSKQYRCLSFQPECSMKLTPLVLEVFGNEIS

Structure (SMILES) | outcome | activation
CNC(=O)O/N=C/C(C)(C)S(C)=O (stereo not given) | inactive | 
OCCCCO | inactive | 
OCC(O)CCl (stereo not given) | inactive | 
CNc1cnn(-c2cccc(C(F)(F)F)c2)c(=O)c1Cl | inactive | 
CC12CC1(C)C(=O)N(c1cc(Cl)cc(Cl)c1)C2=O (stereo not given) | inactive | 
CN(C)CCC#N | inactive | 
O=C/C=C/c1ccccc1 | inactive | 
COP(=S)(OC)Oc1ccc(SC)c(C)c1 | inactive | 
N#Cc1cccc(C#N)c1 | inactive | 
Clc1cnc(Oc2ccc(Oc3ncc(Cl)cc3Cl)cc2)c(Cl)c1 | inactive | 
CN1C(=O)CCS(=O)(=O)C1c1ccc(Cl)cc1 (stereo not given) | inactive | 
Nc1cc(Cl)cc(Cl)c1 | inactive | 
Nc1ncc([N+](=O)[O-])s1 |  | 1.1% [at 81.1 µM]
CC[N+](=O)[O-] | inactive | 
Cc1ccc(N=C=O)cc1N=C=O | inactive | 
ClC(Cl)c1ccccc1 | inactive | 
C=C(C)C(=O)OCC(CC)CCCC (stereo not given) |  | 0.178% [at 81.1 µM]
COc1cc(-c2ccc(N)c(OC)c2)ccc1N | inactive | 
OCc1ccco1 |  | 3.69% [at 81.1 µM]
[N-]=[N+]=CC(=O)OC[C@H](N)C(=O)O | inactive | 

Structure (SMILES) | outcome | activation
O=C(O)Cc1ccccc1 | inactive | 
Sc1ccccc1 | inactive | 
CC(C)CCCCCCOC(=O)c1ccccc1C(=O)OCCCCCCC(C)C | inactive | 
CC(C)(C)C(=O)CCl | inactive | 
O=[N+]([O-])c1cc([As](=O)(O)O)ccc1O | inactive | 
O=S(=O)(O)OOS(=O)(=O)O | inactive | 
CN(C)NC(=O)CCC(=O)O |  | 0.623% [at 81.1 µM]
N#CN=C(N)N |  | 0.8% [at 81.1 µM]
FC(F)(F)c1ccc(Cl)cc1 | inactive | 
O=C(O)COc1ccccc1 | inactive | 
CCSC(=O)N1CCCCCC1 | inactive | 
CC(=O)/C=C/c1ccccc1 | inactive | 
CCOc1ccc(N)cc1 | inactive | 
CSc1nnc(C(C)(C)C)c(=O)n1N | inactive | 
C=CCN=C=S | inactive | 
CNCC(O)c1ccc(O)cc1 (stereo not given) | inactive | 
O=[N+]([O-])c1ccc(Cl)c(Cl)c1 | inactive | 
CC(=O)C1CCOC1=O (stereo not given) | inactive | 
O=C(O)C(Br)Br | inactive | 
Nc1cccc(Cl)c1 | inactive | 
